High-throughput results deposited in PubChem BioAssay by several laboratories.
Shown are actives, neighbours in structure and some others; about 2.2% of the full set was active somewhere.
aSyn UTR inh: MLPCN primary screen, SNCA 5' untranslated region; AID 1813, 2009; inhibition, % (tested at 7.5 µM); 0.82% of 300,000 active; alpha-synuclein 5'UTR reporter, inhibitor activity; in the data active means inhibition above about 60%;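 further: H4 neuroglioblastoma cells stably carrying SNCA 5'UTR luciferase fusion; 0% = DMSO wells and 100% = positive control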
BaF3 tox: parental Ba/F3 cell viability inhibition, counter-screen for JAK2V617F inhibitor project, murine pro-B, CellTiter-Glo luminescence; CellTiter-Glo ATP luminescence; inhibition, % at 5.6 µM; 1.1% of 220,000 active; AID 1486, 2009;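 active means inhibition above a per-campaign cutoff, the mean inhibition of all tested compounds plus 3 SD, cut at about 27% in these data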;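 further: 0% = DMSO wells and 100% = JAK Inhibitor I control wells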
Ba/F3 V617F tox: reduced viability of JAK2V617F-dependent Ba/F3 cells, primary screen, JAK2V617F inhibitor project, cell-based, Ba/F3 EpoR-JAK2V617F, luminescence; AID 1446, 2008; inhibition, % at 5.6 µM; ATP luminescence; 1.1% of 220,000 active;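 active means inhibition above the campaign mean plus 3 SD over all tested compounds, cut at about 24% in these data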;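 further: cytokine-independent growth of Ba/F3 cells driven by EpoR plus mutant JAK2; 0% = DMSO-treated cells and 100% = JAK inhibitor I control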
KLF5 inhibitor: KLF5 expression inhibitors, primary screen, DLD-1 cells, luminescence; 0.23% of 290,000 active; DLD-1 KLF5 promoter-luciferase reporter; inhibition, % at 5 µM;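 active means inhibition above a per-plate limit of that plate's mean compound inhibition plus 3 SD, cut at about 60% in these data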;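 further: 0% = DMSO wells and 100% = LY294002 at 200 µM; higher means less KLF5 promoter-driven luciferase light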
APP 5UTR inh: inhibitors of APP translation via 5'UTR reporter, primary screen, APP 5'UTR luciferase, SH-SY5Y cells. 0.82% of 190,000 active. SH-SY5Y APP 5'UTR-luciferase reporter, luminescence. inhibition, % at 2 µM. AID 1285, 2008;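 active means inhibition above a set limit, derived from the sample mean plus 3 SD, cut at about 45% in these data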
IEC-6 tox: cytotoxicity in IEC-6 intestinal epithelial cells, primary screen, cytotoxicity control for KLF5 inhibitor project, cell-based, luminescence; IEC-6 cytotoxicity, luminescence viability; inhibition, % at 5 µM; 0.78% of 290,000 active; AID 1825, 2009; in the data active means inhibition above about 22%;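 further: 0% = plate median of test compound wells and 100% = cytotoxic reference compound wells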
* = called active by the depositor; ? = inconclusive; nt = not tested or not shown.

SMILES	aSyn UTR inh	BaF3 tox	Ba/F3 V617F tox	KLF5 inhibitor	APP 5UTR inh	IEC-6 tox
O=C(c1ccco1)N1CCN(Cc2ccccc2C(F)(F)F)CC1	nt	4	0	7	-9	14
COc1ccc(-c2cn(-c3ccc(Br)cc3)c3[n+]2CCS3)cc1	5	78*	65*	-14	-7	2
CC(C)NC(=O)CSc1nnc(-c2ccc(F)cc2)c2ccccc12	4	2	2	-8	-15	2
N#CC1=C(N)Oc2cc(N)ccc2C1c1ccsc1 (centres undefined)	-12	7	-2	-27	4	-2
COC(=O)Cc1c(C)c2ccc(OCc3nn[nH]n3)c(C)c2oc1=O	1	1	-3	-49	-9	-4
COCCN1C(=O)/C(=C/c2ccc(N3CCCC3)cc2C)SC1=S	-41	-1	-4	-29	-15	-1
COc1cc(NC(=O)Cc2ccccc2)ccc1NC(=O)c1ccccc1	-8	nt	nt	-27	nt	2
COc1ccc(C(=O)/C=C2/c3ccccc3CC(C)(C)N2C)cc1	-19	4	4	4	48*	13
O=C(c1ccc2c(c1)C(=O)N(CCCO)C2=O)c1ccc2c(c1)C(=O)N(CCCO)C2=O	nt	4	1	26	1	2
CC(C)(C)NC(=O)C(c1ccncc1)N(C(=O)Cn1nnc(-c2ccc(F)cc2)n1)c1ccc(F)cc1 (centres undefined)	-10	81*	3	-9	-22	3
OC1(c2ccccc2)CN(c2ccccc2)C2=[N+]1CCS2 (centres undefined)	-33	37*	35*	-35	-16	5
Cc1ccc2c(c1)Oc1ccc(NC(=O)CCl)cc1C(=O)N2	-30	83*	85*	2	53*	16
COc1cc(/C=N/NC(N)=S)ccc1OCc1ccc(C)cc1	-179	48*	60*	-55	-19	5
Cc1cc(C)n(-c2nc(Nc3ccccc3C(F)(F)F)nc(-n3nc(C)cc3C)n2)n1	62*	5	-2	11	42	39*
COc1ccc(C2C(C(=O)Nc3cccc(C)n3)CCC(=O)N2c2ccc(OC)cc2)cc1 (centres undefined)	73*	7	-1	8	-2	-4
Oc1ccccc1N=Nc1ccccc1O	?	3	6	61	83*	-3
COc1cccc2sc(Nc3nnc(-c4ccc(F)cc4)o3)nc12	5	3	-1	-15	-10	-2
CCOC(=O)c1sc(NC(=O)Nc2cccc(Cl)c2)cc1C	-110	43*	1	-137	-105	0
C[C@@H](NC(=O)[C@@H]1Cc2ccccc2CN1)C(=O)NCc1ccco1	12	nt	nt	-13	nt	0
Cc1ccc2[nH]cc(/C=C/c3cc[n+](C)cc3)c2c1	65*	nt	nt	9	nt	-7
CCCCCn1c(Sc2ncccn2)nc2c1c(=O)[nH]c(=O)n2C	34	5	4	-39	64*	9
COc1ccc(Cn2c(SCc3ccc(C)cc3)nc3cc(OC)c(OC)cc3c2=N)cc1Cl	119*	2	-2	-21	-16	-3
Cn1c(C(=O)c2ccncc2)cc2ccccc21	11	4	-4	-14	nt	1
O=C(Nc1nc(-c2ccccn2)cs1)c1cccc(-n2cnnn2)c1	83*	63*	53*	9	nt	16
CC(C)CC(=O)Nc1ccc(C(=O)NNC(=S)NC(=O)C2CCCCC2)cc1	67*	2	2	-14	7	1
SMILES	aSyn UTR inh	BaF3 tox	Ba/F3 V617F tox	KLF5 inhibitor	APP 5UTR inh	IEC-6 tox
O=C(C[n+]1cc(-c2ccc(Cl)cc2)n2c1CCCCC2)c1ccccc1	-44	43*	28*	-22	nt	-6
COC(=O)Cc1ccc(NC(=O)c2ccc(C(C)(C)C)cc2)cc1	124*	-1	-3	40	84*	5
O=C(Cc1ccccc1)NN1C(=O)c2ccccc2C1=O	17	6	1	2	-12	0
Cc1cccc(-n2ncc3c2CCCC3NC(=O)Cc2c(C)noc2C)c1C (centres undefined)	-1	nt	nt	4	nt	2
CC(C)(C)c1ccc(C(=O)Nc2ccc(C(=O)N3CCCC3)cc2)cc1	-1	nt	nt	-18	nt	2
CN(C)c1ccc(NC2=C(Cl)C(=O)c3ccccc3C2=O)cc1	-116	7	4	-109	94*	25*
CCCCNc1nc2sc3c(c2c(=O)n1-c1cccc(Cl)c1)CCN(C)C3	nt	68*	80*	-19	nt	-3
c1ccc(-c2cn3c4c(sc3n2)CCCC4)cc1	117*	4	5	-134	-88	15
CC(C)(C)c1nn(-c2ccccc2)c2[nH]c(=O)c(C=O)cc12	16	nt	nt	-24	nt	-2
CCCc1cc(N2CCCC(C(=O)Nc3c(OC)cccc3OC)C2)n2ncnc2n1 (centres undefined)	27	3	-4	-7	50*	4
CC(=O)NC(CC(=O)OCC(=O)N1CCN(S(=O)(=O)c2ccc(Cl)cc2)CC1)c1ccccc1 (centres undefined)	-4	nt	nt	nt	nt	nt
COC(=O)c1ccc(NC(=O)C(=O)c2c[nH]c3ccccc23)cc1	-93	nt	nt	-84	nt	0
COc1cc(SC)ccc1C(=O)Nc1ccc(Cl)cn1	100*	3	0	-134	-148	-1
O=C(Nc1ccc(OCC(F)(F)C(F)F)c(C(F)(F)F)c1)c1ccccc1	-101	1	-2	-48	-3	10
O=C(Nc1nnc(-c2ccc(Cl)cc2)o1)C1CCCCC1	-80	nt	nt	nt	nt	nt
O=C1c2cccc3c([N+](=O)[O-])ccc(c23)C(=O)N1c1ccccn1	-38	10	21	-1	81*	7
Cn1c(=O)c2c(nc(NCCc3ccccc3)n2Cc2ccc(F)cc2)n(C)c1=O	28	4	-2	-12	10	10
COC(OC)c1ccc(C#N)c(=O)[nH]1	-4	8	7	-17	46*	3
Cn1c(=O)c2c(nc(NCCNC(=O)c3ccco3)n2Cc2ccc(Cl)cc2Cl)n(C)c1=O	-22	6	0	-12	3	-2
c1ccc(-n2nnnc2Cc2nnnn2-c2ccccc2)cc1	10	3	5	-10	4	8
CCOC(=O)C(CC)/C(C)=N\NC(=O)c1ccccc1O (centres undefined)	93*	9	10	16	52*	-4
CCN(CC)CCCn1c2c(c(SCC(=O)Nc3nc(C)cs3)nc1=O)CCC2	-7	nt	nt	nt	nt	nt
CN(C)c1nc(C(=O)O)nc(N2CCOCC2)n1	9	-1	-2	7	nt	5
CC1(C)CC(N=c2cc(-c3ccccc3)oc3ccc(Cl)cc23)CC(C)(C)N1	99*	2	3	-45	-23	-1
